# Results: PubChem BioAssay (NCI)
# “And” between values parts separate entries of the source, which are not always exact repeats. Equal values may be shown once. This is part of a sample that, as a whole, favours compounds with a hit. Of some 83,000 tested, about 20% had one in any assay.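 Results are percent growth after 48 hours of single-concentration exposure. 100 means growth as in untreated cells, lower positive values show inhibition; negative values down to -100 show cell death.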 The source made the active and inactive calls. Rule for the calls: active = growth percent below 10; inactive = the rest.
# Key:
# Assay in all cases: NCI-60 one-dose screen, 48 h (100 = growth as untreated, 0 = no growth, -100 = all killed)
# Settings in all cases: 10 µM unless noted
# DU-145 prostate = system: DU-145 prostate
# K-562 leukemia = system: K-562 leukemia
# MALME-3M melanoma = system: MALME-3M melanoma
# MDA-MB-231 breast = system: MDA-MB-231 breast
# RXF 393 renal = system: RXF 393 renal
# SF-268 CNS = system: SF-268 CNS
# SF-295 CNS = system: SF-295 CNS
# SF-539 CNS = system: SF-539 CNS
# UACC-257 melanoma = system: UACC-257 melanoma
# M14 melanoma = system: M14 melanoma
Compound,growth (DU-145 prostate),growth (K-562 leukemia),growth (MALME-3M melanoma),growth (MDA-MB-231 breast),growth (RXF 393 renal),growth (SF-268 CNS),growth (SF-295 CNS),growth (SF-539 CNS),growth (UACC-257 melanoma),growth (M14 melanoma)
C=C1CCC2C3(C)COC(c4ccc(NC(C)=O)cc4)OC3CCC2(C)C1C/C=C1/C(=O)OCC1O (configuration not stated),108% (inactive),18.7% (inactive),66.6% (inactive),87.3% (inactive),62.6% (inactive),94% (inactive),25.1% (inactive),69.6% (inactive),30.5% (inactive),76.3% (inactive)
Clc1ccc(Nc2nc(Nc3ccc(Cl)cc3)nc(Nc3ccc(-c4cc(-c5cccc(Cl)c5)on4)cc3)n2)cc1,110% (inactive),85.9% (inactive),128% (inactive),81.3% (inactive),39.3% (inactive),87.7% (inactive),102% (inactive),102% (inactive),108% (inactive),94.8% (inactive)
CC(=O)c1nn(-c2ccccc2)/c(=N/N=Cc2cn(-c3ccccc3)nc2-c2cc3ccccc3oc2=O)s1,107% (inactive),98.5% (inactive),104% (inactive),82.6% (inactive),111% (inactive),104% (inactive),103% (inactive),99.6% (inactive),108% (inactive),97.4% (inactive)
COc1ccc(C/C(C)=C(\c2ccc(O)cc2)c2ccc(OCCCN(C)C)cc2)cc1,101% (inactive),70.4% (inactive),97.1% (inactive),106% (inactive),89.5% (inactive),88.1% (inactive),104% (inactive),107% (inactive),92.4% (inactive),99.4% (inactive)
Cc1cnc(C(=O)NNc2nc3sc4c(c3c(=O)[nH]2)C(C)CCC4)cn1 (configuration not stated),22.6% (inactive),14% (inactive),15.9% (inactive),42.8% (inactive),6.15% (active),16.7% (inactive),23.4% (inactive),10.1% (inactive),1.78% (active),0.29% (active)
COc1ccc(Cn2cc(C(=O)Nc3cccnc3Nc3ccccc3)nn2)cc1,103% (inactive),108% (inactive),120% (inactive),86.4% (inactive),103% (inactive),96% (inactive),102% (inactive),95.6% (inactive),110% (inactive),106% (inactive)
O=C(O)c1ccccc1Cc1ccc(F)c2ccccc12,90.6% (inactive) and 116% (inactive),103% (inactive) and 98.4% (inactive),102% (inactive) and 117% (inactive),115% (inactive) and 106% (inactive),107% (inactive) and 95.9% (inactive),102% (inactive) and 103% (inactive),71.1% (inactive) and 103% (inactive),117% (inactive) and 107% (inactive),107% (inactive) and 98.8% (inactive),129% (inactive) and 102% (inactive)
CC(=O)Nc1c(I)c(NC(C)=O)c(I)c(C(=O)O)c1I,115% (inactive) and 142% (inactive),69.4% (inactive),93.7% (inactive) and 84.5% (inactive),105% (inactive) and 117% (inactive),113% (inactive) and 25.5% (inactive),107% (inactive) and 120% (inactive),90.4% (inactive) and 104% (inactive),99.3% (inactive) and 99.7% (inactive),105% (inactive),95.9% (inactive) and 104% (inactive)
COc1c(NC=O)c2c(c([N+](=O)[O-])c1OC)C(=O)OC2,130% (inactive) and 119% (inactive),125% (inactive) and 102% (inactive),–,104% (inactive) and 89.8% (inactive),113% (inactive) and 105% (inactive),112% (inactive) and 105% (inactive),109% (inactive) and 96.4% (inactive),120% (inactive) and 87.3% (inactive),97.4% (inactive) and 111% (inactive),104% (inactive) and 100% (inactive)
c1ccc(-c2cc(-c3cc(-c4ccccc4)on3)no2)cc1,9.62% (active),77.7% (inactive),114% (inactive),105% (inactive),74.8% (inactive),90.1% (inactive),82.2% (inactive),91.3% (inactive),79.6% (inactive),109% (inactive)
COc1ccc(-c2cc3cnc4ccccc4c3oc2=O)cc1,97.8% (inactive),28.1% (inactive),97% (inactive),88.2% (inactive),86.5% (inactive),99.7% (inactive),96.7% (inactive),102% (inactive),96.4% (inactive),106% (inactive)
Nc1ncnc2c1C(c1ccc([N+](=O)[O-])cc1)c1sc3c(F)cccc3c1O2 (configuration not stated),93.1% (inactive),83.4% (inactive),104% (inactive),84.4% (inactive),101% (inactive),98.7% (inactive),106% (inactive),96% (inactive),121% (inactive),112% (inactive)
OCCN1CCN(CC/C=C2\c3ccccc3Sc3ccc(Cl)cc32)CC1,17.1% (inactive) and 65% (inactive),-90.8% (active) and -68.9% (active),-53.2% (active),29.3% (inactive) and 44.8% (inactive),23.5% (inactive),51.7% (inactive) and 46.6% (inactive),47.6% (inactive) and 31% (inactive),31.8% (inactive) and 59.7% (inactive),-83.9% (active) and -94.1% (active),-98.7% (active) and -88.3% (active)
CN(C)C1CCN(C(=O)c2ccc(NC(=O)Nc3ccc(-c4nc(N5CCOCC5)c5cccn5n4)cc3)cc2)CC1,0.561% (active),18.9% (inactive),-32.6% (active),0.146% (active),-30.4% (active),2.29% (active),-37.1% (active),-39.6% (active),-18.3% (active),-0.109% (active)
COc1cc2c(cc1OCCCOC1=C=C=C(c3ccc4c(c3)c3cc(-c5ccc(OCCCOc6cc7c(cc6OC)C(=O)N6CCC[C@H]6C=N7)cc5)ccc3n4S(=O)(=O)c3ccc(C)cc3)C=C1)N=C[C@@H]1CCCN1C2=O,-66.5% (active),8.45% (active),240% (inactive),23.3% (inactive),–,-41.8% (active),-26% (active),13.3% (inactive),52.6% (inactive),22.2% (inactive)
CCCCCC#CC1OC23CCCCC2C(C#N)(C(=N)O3)C1(C#N)C#N (configuration not stated),102% (inactive),84% (inactive),98% (inactive),95.8% (inactive),105% (inactive),102% (inactive),98.5% (inactive),100% (inactive),78.6% (inactive),93.7% (inactive)
Clc1ccc2c(c1)N(c1ncnc3ccc(-c4cnc5[nH]ccc5c4)cc13)CC2,27.6% (inactive),5.53% (active),7.46% (active),35.6% (inactive),4.78% (active),39.8% (inactive),19.7% (inactive),27.5% (inactive),34.4% (inactive),8.89% (active)
C=C1C(=O)O[C@H]2[C@H]1CC/C(CNS(=O)(=O)c1ccc3ccccc3c1)=C\CC[C@@]1(C)O[C@@H]21,-85% (active),-19.3% (active),-22.6% (active),2.57% (active),-80.8% (active),51.4% (inactive),71.2% (inactive),9.99% (active),-54.4% (active),-32.6% (active)
CC(C)(C)CC(N)=O,111% (inactive),116% (inactive),102% (inactive),–,103% (inactive),105% (inactive),92.5% (inactive),95.3% (inactive),95% (inactive),92% (inactive)
COc1ccc(-c2cc(-c3cc(OC)c(OC)c(OC)c3)c(C#N)c(=O)n2CCCCC(=O)O)cc1,98.2% (inactive),88% (inactive),114% (inactive),81.6% (inactive),99.2% (inactive),86.9% (inactive),95% (inactive),94.4% (inactive),103% (inactive),98% (inactive)
Cc1ccc(C(=O)Nc2nc3c(s2)CN(Cc2ccccc2)CC3)cn1,98% (inactive),36.8% (inactive),87.1% (inactive),100% (inactive),102% (inactive),91% (inactive),89.6% (inactive),103% (inactive),92.9% (inactive),79.9% (inactive)
CCNC(=O)Oc1ccc(/C(=C(/C)Cc2ccc(OC)cc2)c2ccc(OCCN(CC)CC)cc2)cc1,77.3% (inactive),-45.2% (active),-17.8% (active),45% (inactive),49.7% (inactive),67.1% (inactive),40.8% (inactive),74.5% (inactive),-56.3% (active),-63.6% (active)
CON1CCC[C@]2(C)[C@H]3CC[C@@H]4[C@H]5[C@@H](O)C(C)(C)CC[C@]5(CO)CC[C@@]4(C)[C@]3(C)CC[C@H]2C1(C)C,99% (inactive),87% (inactive),110% (inactive),90.5% (inactive),112% (inactive),100% (inactive),102% (inactive),106% (inactive),97.5% (inactive),99.6% (inactive)
O=C(Nc1ccc(Cl)c(Cl)c1)Nc1ccc(Cl)c(Cl)c1,-94.8% (active) and 21.1% (inactive),-33.4% (active) and 12.4% (inactive),-16.1% (active),-91.1% (active) and 24.1% (inactive),-88.2% (active) and 58.8% (inactive),-80.7% (active) and 31.9% (inactive),-11.8% (active),-83.3% (active) and 51.1% (inactive),-81.9% (active) and 50% (inactive),-85.7% (active) and 33.4% (inactive)
